From PMC7862700, “An all-to-all approach to the identification of sequence-specific readers for epigenetic DNA modifications on cytosine”

Experiments:
Experiment in all cases: DAPPL (digital affinity profiling via proximity ligation, sequencing); 10 mM Tris-HCl pH 7.5, 50 mM NaCl, 1 mM DTT, 4% glycerol, room temperature, 30 min; GST-TFs on glutathione beads, 16-mer random dsDNA library, 0.1% formaldehyde crosslink after washing; high values mean tight binding
Conditions in all cases: protein: recombinant; tags: N-terminal GST; dsDNA, one strand shown
[1] = target: T1, ERF (Homo sapiens, UniProt P50548 1-548)
T1 sequence: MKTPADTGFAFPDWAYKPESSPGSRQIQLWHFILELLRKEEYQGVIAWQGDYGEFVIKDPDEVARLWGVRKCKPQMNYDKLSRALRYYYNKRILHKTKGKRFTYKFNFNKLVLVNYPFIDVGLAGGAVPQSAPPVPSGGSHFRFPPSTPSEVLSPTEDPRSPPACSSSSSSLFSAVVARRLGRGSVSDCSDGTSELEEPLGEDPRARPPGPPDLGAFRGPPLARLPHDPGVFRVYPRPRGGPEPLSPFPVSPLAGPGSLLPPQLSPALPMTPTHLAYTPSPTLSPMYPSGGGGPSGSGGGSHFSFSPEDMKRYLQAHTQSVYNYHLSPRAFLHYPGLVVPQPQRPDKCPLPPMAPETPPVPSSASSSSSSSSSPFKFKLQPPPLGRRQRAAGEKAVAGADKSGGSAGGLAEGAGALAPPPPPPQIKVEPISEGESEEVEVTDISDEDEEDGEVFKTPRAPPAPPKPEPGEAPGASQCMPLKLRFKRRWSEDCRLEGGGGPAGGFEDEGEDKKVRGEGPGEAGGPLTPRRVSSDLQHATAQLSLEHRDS
How it was run: (§1)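 Binding signal is defined as a hexamer's read frequency for one factor over its frequency for the tag-only sample. To obtain reads, GST-fused human transcription factors were expressed in yeast, captured on glutathione beads, barcoded with DNA and pooled with that sample. Pools met 200 nmole of a 16-mer random double-stranded DNA library in Tris/NaCl/DTT/glycerol buffer for 30 min at room temperature before washing, 0.1% formaldehyde crosslinking, proximity ligation (BsaI/T4 ligase, 1 h, 37 °C), PCR and Illumina NextSeq500 sequencing.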

[2] = target: T2, ETV3L (Homo sapiens, UniProt Q6ZN32 1-361)
T2 sequence: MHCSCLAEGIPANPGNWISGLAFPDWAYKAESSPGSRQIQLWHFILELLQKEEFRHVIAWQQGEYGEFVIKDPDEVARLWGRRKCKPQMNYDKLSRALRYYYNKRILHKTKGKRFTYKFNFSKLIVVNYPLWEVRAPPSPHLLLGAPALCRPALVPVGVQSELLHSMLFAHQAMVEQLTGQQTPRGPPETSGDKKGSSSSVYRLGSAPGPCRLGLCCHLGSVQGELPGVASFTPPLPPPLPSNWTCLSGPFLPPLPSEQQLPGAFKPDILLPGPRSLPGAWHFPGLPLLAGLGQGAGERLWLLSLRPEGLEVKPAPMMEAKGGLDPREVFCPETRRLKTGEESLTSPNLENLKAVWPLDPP
How it was run: as §1

[3] = target: T3, ETS2 (Homo sapiens, UniProt P15036 1-469)
T3 sequence: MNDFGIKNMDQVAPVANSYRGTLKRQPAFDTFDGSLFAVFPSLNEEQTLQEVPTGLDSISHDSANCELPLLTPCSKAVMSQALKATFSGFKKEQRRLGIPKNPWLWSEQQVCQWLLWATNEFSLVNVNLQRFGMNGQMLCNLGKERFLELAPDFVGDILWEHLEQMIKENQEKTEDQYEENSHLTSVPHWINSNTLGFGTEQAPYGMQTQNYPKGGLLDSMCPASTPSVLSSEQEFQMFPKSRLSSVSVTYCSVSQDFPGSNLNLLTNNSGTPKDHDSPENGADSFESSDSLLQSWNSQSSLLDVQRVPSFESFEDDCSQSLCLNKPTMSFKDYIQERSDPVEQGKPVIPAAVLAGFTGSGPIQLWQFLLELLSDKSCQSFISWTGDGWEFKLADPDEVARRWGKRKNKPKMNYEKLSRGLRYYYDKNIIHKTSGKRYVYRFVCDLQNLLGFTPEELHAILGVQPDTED
How it was run: as §1

[4] = target: T4, SPDEF (Homo sapiens, UniProt O95238 1-335)
T4 sequence: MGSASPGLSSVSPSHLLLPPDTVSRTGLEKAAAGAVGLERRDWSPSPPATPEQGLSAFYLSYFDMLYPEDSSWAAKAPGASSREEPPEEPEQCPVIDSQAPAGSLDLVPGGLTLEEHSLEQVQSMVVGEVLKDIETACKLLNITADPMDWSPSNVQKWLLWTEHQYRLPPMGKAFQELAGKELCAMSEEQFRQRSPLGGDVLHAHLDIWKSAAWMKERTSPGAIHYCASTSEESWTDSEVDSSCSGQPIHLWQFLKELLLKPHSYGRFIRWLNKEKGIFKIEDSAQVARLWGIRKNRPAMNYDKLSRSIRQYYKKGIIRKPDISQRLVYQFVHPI
How it was run: as §1

[5] = target: T5, ETV7 (Homo sapiens, UniProt Q9Y603 1-341)
T5 sequence: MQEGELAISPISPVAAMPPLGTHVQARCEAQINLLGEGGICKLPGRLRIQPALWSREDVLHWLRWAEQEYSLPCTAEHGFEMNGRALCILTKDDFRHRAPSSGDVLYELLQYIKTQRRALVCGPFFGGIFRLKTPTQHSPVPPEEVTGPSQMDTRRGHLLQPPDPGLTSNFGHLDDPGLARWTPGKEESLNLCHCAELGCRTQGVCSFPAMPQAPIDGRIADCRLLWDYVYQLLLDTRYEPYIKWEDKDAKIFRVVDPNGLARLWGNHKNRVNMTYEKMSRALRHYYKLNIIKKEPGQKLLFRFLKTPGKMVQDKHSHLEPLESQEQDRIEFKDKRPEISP
How it was run: as §1

[6] = target: T6, ELF5 (Homo sapiens, UniProt Q9UKW6-2 1-255)
T6 sequence: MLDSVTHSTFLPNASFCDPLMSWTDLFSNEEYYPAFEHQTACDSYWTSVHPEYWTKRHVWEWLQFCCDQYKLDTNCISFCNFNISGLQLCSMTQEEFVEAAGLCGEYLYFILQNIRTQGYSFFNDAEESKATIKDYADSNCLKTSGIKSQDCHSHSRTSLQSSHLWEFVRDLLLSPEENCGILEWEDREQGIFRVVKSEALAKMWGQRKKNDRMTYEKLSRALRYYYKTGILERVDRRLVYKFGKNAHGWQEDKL
How it was run: as §1

[7] = target: T7, ETV3 (Homo sapiens, UniProt P41162-2 1-143)
T7 sequence: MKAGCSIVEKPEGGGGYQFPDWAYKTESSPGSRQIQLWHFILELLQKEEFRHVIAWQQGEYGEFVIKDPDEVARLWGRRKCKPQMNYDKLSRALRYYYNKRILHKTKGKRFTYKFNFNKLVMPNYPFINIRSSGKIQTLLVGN
How it was run: as §1

[8] = target: ETV6 (Homo sapiens, UniProt P41212 1-452)
How it was run: as §1

ETV6, sequence (P41212 whole entry): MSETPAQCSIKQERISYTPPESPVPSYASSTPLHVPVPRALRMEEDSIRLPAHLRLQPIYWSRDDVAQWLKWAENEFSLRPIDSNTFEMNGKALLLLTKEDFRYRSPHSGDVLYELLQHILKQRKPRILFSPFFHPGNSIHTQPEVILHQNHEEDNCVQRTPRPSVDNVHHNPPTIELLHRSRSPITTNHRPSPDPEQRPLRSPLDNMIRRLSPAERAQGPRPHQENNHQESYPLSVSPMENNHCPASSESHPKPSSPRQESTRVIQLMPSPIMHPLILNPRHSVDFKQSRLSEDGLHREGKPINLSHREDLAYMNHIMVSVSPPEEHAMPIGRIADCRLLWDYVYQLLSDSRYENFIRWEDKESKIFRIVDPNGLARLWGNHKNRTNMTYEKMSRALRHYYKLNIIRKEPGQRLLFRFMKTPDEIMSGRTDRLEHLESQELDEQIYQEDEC

CCAATG
binding signal [1]: 1.03 fold enrichment (6-mer frequency, TF over GST control) | binding signal [2]: 1.11 fold enrichment (6-mer frequency, TF over GST control) | binding signal [3]: 1.08 fold enrichment (6-mer frequency, TF over GST control) | binding signal [4]: 1.02 fold enrichment (6-mer frequency, TF over GST control) | binding signal [5]: 1.1 fold enrichment (6-mer frequency, TF over GST control) | binding signal [6]: 1.05 fold enrichment (6-mer frequency, TF over GST control) | binding signal [7]: 1.15 fold enrichment (6-mer frequency, TF over GST control) | binding signal [8]: 1.14 fold enrichment (6-mer frequency, TF over GST control)

TTCGCG
binding signal [1]: 1.23 fold enrichment (6-mer frequency, TF over GST control) | binding signal [2]: 1.15 fold enrichment (6-mer frequency, TF over GST control) | binding signal [3]: 1.1 fold enrichment (6-mer frequency, TF over GST control) | binding signal [4]: 1.15 fold enrichment (6-mer frequency, TF over GST control) | binding signal [5]: 1.08 fold enrichment (6-mer frequency, TF over GST control) | binding signal [6]: 1.07 fold enrichment (6-mer frequency, TF over GST control) | binding signal [7]: 1.12 fold enrichment (6-mer frequency, TF over GST control) | binding signal [8]: 1.17 fold enrichment (6-mer frequency, TF over GST control)

TCCTTA
binding signal [1]: 1.43 fold enrichment (6-mer frequency, TF over GST control) | binding signal [2]: 1.7 fold enrichment (6-mer frequency, TF over GST control) | binding signal [3]: 1.6 fold enrichment (6-mer frequency, TF over GST control) | binding signal [4]: 1.75 fold enrichment (6-mer frequency, TF over GST control) | binding signal [5]: 1.59 fold enrichment (6-mer frequency, TF over GST control) | binding signal [6]: 2.6 fold enrichment (6-mer frequency, TF over GST control) | binding signal [7]: 1.74 fold enrichment (6-mer frequency, TF over GST control) | binding signal [8]: 1.63 fold enrichment (6-mer frequency, TF over GST control)

TGACGA
binding signal [1]: 1.14 fold enrichment (6-mer frequency, TF over GST control) | binding signal [2]: 1.07 fold enrichment (6-mer frequency, TF over GST control) | binding signal [3]: 1.17 fold enrichment (6-mer frequency, TF over GST control) | binding signal [4]: 1 fold enrichment (6-mer frequency, TF over GST control) | binding signal [5]: 1.11 fold enrichment (6-mer frequency, TF over GST control) | binding signal [6]: 1.04 fold enrichment (6-mer frequency, TF over GST control) | binding signal [7]: 1.09 fold enrichment (6-mer frequency, TF over GST control) | binding signal [8]: 1.16 fold enrichment (6-mer frequency, TF over GST control)

TCCCTT
binding signal [1]: 1.57 fold enrichment (6-mer frequency, TF over GST control) | binding signal [2]: 1.64 fold enrichment (6-mer frequency, TF over GST control) | binding signal [3]: 1.67 fold enrichment (6-mer frequency, TF over GST control) | binding signal [4]: 1.61 fold enrichment (6-mer frequency, TF over GST control) | binding signal [5]: 1.57 fold enrichment (6-mer frequency, TF over GST control) | binding signal [6]: 1.72 fold enrichment (6-mer frequency, TF over GST control) | binding signal [7]: 1.54 fold enrichment (6-mer frequency, TF over GST control) | binding signal [8]: 1.53 fold enrichment (6-mer frequency, TF over GST control)

GTTCAA
binding signal [1]: 1.14 fold enrichment (6-mer frequency, TF over GST control) | binding signal [2]: 1.19 fold enrichment (6-mer frequency, TF over GST control) | binding signal [3]: 1.14 fold enrichment (6-mer frequency, TF over GST control) | binding signal [4]: 1.22 fold enrichment (6-mer frequency, TF over GST control) | binding signal [5]: 1.03 fold enrichment (6-mer frequency, TF over GST control) | binding signal [6]: 1.12 fold enrichment (6-mer frequency, TF over GST control) | binding signal [7]: 1.15 fold enrichment (6-mer frequency, TF over GST control) | binding signal [8]: 1.16 fold enrichment (6-mer frequency, TF over GST control)

CATAAC
binding signal [1]: 1.12 fold enrichment (6-mer frequency, TF over GST control) | binding signal [2]: 1.18 fold enrichment (6-mer frequency, TF over GST control) | binding signal [3]: 1.19 fold enrichment (6-mer frequency, TF over GST control) | binding signal [4]: 1.15 fold enrichment (6-mer frequency, TF over GST control) | binding signal [5]: 1.18 fold enrichment (6-mer frequency, TF over GST control) | binding signal [6]: 1.15 fold enrichment (6-mer frequency, TF over GST control) | binding signal [7]: 1.17 fold enrichment (6-mer frequency, TF over GST control) | binding signal [8]: 1.23 fold enrichment (6-mer frequency, TF over GST control)

ATATTC
binding signal [1]: 1.08 fold enrichment (6-mer frequency, TF over GST control) | binding signal [2]: 1.35 fold enrichment (6-mer frequency, TF over GST control) | binding signal [3]: 1.2 fold enrichment (6-mer frequency, TF over GST control) | binding signal [4]: 1.26 fold enrichment (6-mer frequency, TF over GST control) | binding signal [5]: 1.24 fold enrichment (6-mer frequency, TF over GST control) | binding signal [6]: 1.31 fold enrichment (6-mer frequency, TF over GST control) | binding signal [7]: 1.19 fold enrichment (6-mer frequency, TF over GST control) | binding signal [8]: 1.32 fold enrichment (6-mer frequency, TF over GST control)
